# In PubChem BioAssay (EPA / NIEHS):
# Inconclusive results are not listed. Active and inactive are the calls of the source. The calls were made as follows, unless noted: active = hit-call score of the fitted dose curve at least 0.9, where 1 is the maximum; inactive = score below 0.9.
# How the values were obtained:
# [1] = biological target: Peroxisome proliferator-activated receptor gamma (Homo sapiens) (UniProt P37231); experiment: OT_PPARg_PPARgSRC1_0480: Odyssey Thera (OT) 8-hour Protein-Complementation Assay for Peroxisome Proliferator-activated Receptor Gamma / SRC-1 Co-activator (AID 2283387; active = hit-call score of the fitted dose curve at least 0.9, where 1 is the maximum)
# Sequence of Peroxisome proliferator-activated receptor gamma (Homo sapiens) (P37231 whole entry, looked up, the tested form may be a part): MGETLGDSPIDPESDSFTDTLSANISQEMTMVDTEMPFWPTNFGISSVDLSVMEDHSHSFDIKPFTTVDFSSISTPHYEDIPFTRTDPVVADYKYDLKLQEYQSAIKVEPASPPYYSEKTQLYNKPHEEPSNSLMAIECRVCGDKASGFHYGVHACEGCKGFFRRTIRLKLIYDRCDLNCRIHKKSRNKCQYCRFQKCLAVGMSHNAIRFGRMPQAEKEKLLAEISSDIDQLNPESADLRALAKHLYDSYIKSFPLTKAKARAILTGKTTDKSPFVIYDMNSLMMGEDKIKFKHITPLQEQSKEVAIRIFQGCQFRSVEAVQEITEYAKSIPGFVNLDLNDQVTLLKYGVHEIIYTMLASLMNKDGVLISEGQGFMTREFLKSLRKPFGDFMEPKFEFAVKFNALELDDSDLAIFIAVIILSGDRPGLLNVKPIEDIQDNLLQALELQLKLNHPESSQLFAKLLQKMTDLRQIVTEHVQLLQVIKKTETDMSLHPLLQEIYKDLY
# Method in brief: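 Protein-fragment complementation of split Venus YFP reports PPARg/SRC-1 interaction in HEK293T (transfected 48 h before treatment), exposed 8 h. Readout: N/C fluorescence ratio at 488 nm from imaging, Draq5 for segmentation, positive fit relative to DMSO.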
# [2] = biological target: Peroxisome proliferator-activated receptor gamma (Homo sapiens) (UniProt P37231); experiment: OT_PPARg_PPARgSRC1_1440: Odyssey Thera (OT) 24-hour Protein-Complementation Assay for Peroxisome Proliferator-activated Receptor Gamma/ SRC-1 Co-activator (AID 2283388; active = hit-call score of the fitted dose curve at least 0.9, where 1 is the maximum)
# Method in brief: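 HEK293T cells transiently transfected with PPARg and SRC-1 fused via (Gly4Ser)2 linker to split Venus YFP fragments (IFP1/IFP2) were dosed 24 h; fixed, Draq5-stained, imaged at 488/635 nm; nuclear/cytoplasmic fluorescence ratio scored versus DMSO baseline, gain-of-signal.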
# [3] = read-out: Tumor necrosis factor receptor superfamily member 6 (Homo sapiens) (UniProt P25445); experiment: LTEA_HepaRG_FAS: Life Technologies and Expression Analysis (LTEA) Assay for Fas cell surface death receptor (FAS) using HepaRG (AID 2283447); settings: mRNA level, 48 h; actives raise or lower the signal
# Method in brief: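 Differentiated HepaRG cells in serum-free induction medium were exposed 48 h to 8 half-log concentrations up to 100 uM in 0.5% DMSO, in duplicate. FAS mRNA was measured by qRT-PCR normalised to ACTB, GAPDH and POLR2A; bidirectional fit versus DMSO.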
# [4] = read-out: Fatty acid synthase (Homo sapiens) (UniProt P49327); experiment: LTEA_HepaRG_FASN: Life Technologies and Expression Analysis (LTEA) Assay for Fatty Acid Synthase (FASN) using HepaRG (AID 2283448); settings: mRNA level, 48 h; actives raise or lower the signal
# Method in brief: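 HepaRG, 48 h exposure, 8-pt half-log series top 100 uM, 0.5% DMSO vehicle, duplicates. Readout: FASN transcript by Fluidigm qRT-PCR; housekeeping-normalized; bidirectional curve fit vs DMSO baseline.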
# [5] = read-out: Cyclin Dependent Kinase Inhibitor 1A (CDKN1A), CDKN1A (gene 1026); experiment: LTEA_HepaRG_CDKN1A: Life Technologies and Expression Analysis (LTEA) Assay for Cyclin Dependent Kinase Inhibitor 1A (CDKN1A) using HepaRG (AID 2283450); settings: mRNA level, 48 h; actives raise or lower the signal
# Method in brief: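 Differentiated human HepaRG cells, pre-cultured 48 h, were exposed in duplicate for 48 h in serum-free induction medium to eight half-log concentrations up to 100 uM (0.5% DMSO). CDKN1A mRNA was measured by qRT-PCR, normalized to ACTB/GAPDH/POLR2A, bidirectionally fitted versus DMSO.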
# [6] = read-out: Cyclin D1 (CCND1), CCND1 (gene 595); experiment: LTEA_HepaRG_CCND1: Life Technologies and Expression Analysis (LTEA) Assay for Cyclin D1 (CCND1) using HepaRG (AID 2283451); settings: mRNA level, 48 h; actives raise or lower the signal;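 as to AC50: TaqMan qRT-PCR transcript level normalised to ACTB GAPDH and POLR2A housekeeping genes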
# Method in brief: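 Differentiated human HepaRG cells in serum-free induction medium were exposed 48 h to eight half-log concentrations up to 100 uM in 0.5% DMSO; mRNA quantified by TaqMan qRT-PCR, normalized to ACTB, GAPDH, POLR2A, fitted bidirectionally versus DMSO.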
# [7] = read-out: catalase (CAT), CAT (gene 847); experiment: LTEA_HepaRG_CAT: Life Technologies and Expression Analysis (LTEA) Assay for catalase (CAT) using HepaRG (AID 2283452); settings: mRNA level, 48 h; actives raise or lower the signal;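 as to AC50: TaqMan qRT-PCR signal normalized to ACTB GAPDH and POLR2A housekeeping genes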
# Method in brief: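 HepaRG cells in serum-free induction medium, 0.5% DMSO vehicle, exposed 48 h in duplicate over 8 half-log concentrations from 100 uM. CAT mRNA measured by qRT-PCR, normalized to ACTB, GAPDH, POLR2A; bidirectional fit versus DMSO.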
# [8] = read-out: flavin-containing dimethylaniline monooxygenases 3 (FMO3), FMO3 (gene 2328); experiment: LTEA_HepaRG_FMO3: Life Technologies and Expression Analysis (LTEA) Assay for flavin-containing dimethylaniline monooxygenases 3 (FMO3) using HepaRG (AID 2283453); settings: mRNA level, 48 h; actives raise or lower the signal;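 as to AC50: FMO3 transcript by TaqMan qRT-PCR normalized to ACTB GAPDH and POLR2A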
# Method in brief: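 Eight-point concentration-response in serum-free HepaRG cultures (top 100 uM, 0.5% DMSO, 48 h). Read-out: FMO3 mRNA level normalized to three endogenous control genes, fitted bidirectionally versus vehicle.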
# [9] = read-out: Cytochrome P450 (CYP1A1), CYP1A1 (gene 1543); experiment: LTEA_HepaRG_CYP1A1: Life Technologies and Expression Analysis (LTEA) Assay for Cytochrome P450 (CYP1A1) using HepaRG (AID 2283454); settings: mRNA level, 48 h; actives raise or lower the signal
# Method in brief: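 Differentiated HepaRG cells in serum-free induction medium were exposed in duplicate for 48 h to eight half-log concentrations up to 100 uM in 0.5% DMSO. CYP1A1 mRNA was quantified by TaqMan qRT-PCR, normalized to ACTB, GAPDH and POLR2A.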
# [10] = read-out: Cyclin D2 (CCND2), CCND2 (gene 894); experiment: LTEA_HepaRG_CCND2: Life Technologies and Expression Analysis (LTEA) Assay for Cyclin D2 (CCND2) using HepaRG (AID 2283449); settings: mRNA level, 48 h; actives raise or lower the signal;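 also: CCND2 transcript measured by TaqMan qRT-PCR and normalised to three housekeeping genes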
# Method in brief: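 HepaRG, 48 h dosing, 8-pt half-log curve from 100 uM, 0.5% DMSO; duplicate wells. Readout: CCND2 transcript by microfluidic qRT-PCR, housekeeping-normalised; bidirectional fit vs DMSO baseline.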
# [11] = CEETOX_H295R_OHPREG: CeeTox H295R High-throughput Steroidogenesis Assay for OH-Pregnenolone (OHPREG) (AID 2283434); settings: actives raise or lower the signal
# Method in brief: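 H295R, 10 uM forskolin pre-stim 48 h; test chemical 48 h, 0.1% DMSO final. MTBE extraction, reverse-phase C18 HPLC-ESI+ MS/MS of medium. Gain/loss vs DMSO; viability by MTT in same wells.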
# [12] = CEETOX_H295R_OHPROG: CeeTox H295R High-throughput Steroidogenesis Assay for OH-Progesterone (OHPROG) (AID 2283435); settings: actives raise or lower the signal
# Method in brief: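 HPLC-MS/MS quantification of 17alpha-hydroxyprogesterone secreted by H295R cells after 48 h chemical exposure, following 48 h 10 uM forskolin prestimulation. Gain or loss of signal fitted relative to DMSO. Viability checked by MTT in the same wells.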
# [13] = CEETOX_H295R_ESTRADIOL: CeeTox H295R High-throughput Steroidogenesis Assay for Estradiol (AID 2283440); settings: actives raise or lower the signal;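 also: estradiol secreted into medium quantified by LC-MS/MS after dansyl derivatisation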
# Method in brief: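 H295R adrenocortical cells were prestimulated with 10 uM forskolin for 48 h, then exposed to test chemical in 0.1% DMSO for 48 h. Medium estradiol was extracted with MTBE, dansyl-derivatized and quantified by HPLC-MS/MS; bidirectional fit versus DMSO.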
# [14] = CEETOX_H295R_ESTRONE: CeeTox H295R High-throughput Steroidogenesis Assay for Estrone (AID 2283441); settings: actives raise or lower the signal;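 also: estrone secreted into medium measured by LC-MS/MS after dansyl derivatization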
# Method in brief: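 Forskolin-stimulated H295R cells are treated 48 h with chemical, and estrone in the medium is measured by LC-MS/MS. Activity is fitted in both directions relative to DMSO controls, with chemicals diluted until MTT viability reaches at least 70%.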
# [15] = CEETOX_H295R_PROG: CeeTox H295R High-throughput Steroidogenesis Assay for Progesterone (PROG) (AID 2283442); settings: actives raise or lower the signal
# Method in brief: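 H295R human adrenal cells were prestimulated with 10 uM forskolin for 48 h, then exposed to test chemical (0.1% DMSO final) for 48 h. Medium progesterone was MTBE-extracted and quantified by HPLC-MS/MS, with bidirectional fitting against DMSO.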
# Sequence of Fatty acid synthase (Homo sapiens) (P49327 whole entry, looked up): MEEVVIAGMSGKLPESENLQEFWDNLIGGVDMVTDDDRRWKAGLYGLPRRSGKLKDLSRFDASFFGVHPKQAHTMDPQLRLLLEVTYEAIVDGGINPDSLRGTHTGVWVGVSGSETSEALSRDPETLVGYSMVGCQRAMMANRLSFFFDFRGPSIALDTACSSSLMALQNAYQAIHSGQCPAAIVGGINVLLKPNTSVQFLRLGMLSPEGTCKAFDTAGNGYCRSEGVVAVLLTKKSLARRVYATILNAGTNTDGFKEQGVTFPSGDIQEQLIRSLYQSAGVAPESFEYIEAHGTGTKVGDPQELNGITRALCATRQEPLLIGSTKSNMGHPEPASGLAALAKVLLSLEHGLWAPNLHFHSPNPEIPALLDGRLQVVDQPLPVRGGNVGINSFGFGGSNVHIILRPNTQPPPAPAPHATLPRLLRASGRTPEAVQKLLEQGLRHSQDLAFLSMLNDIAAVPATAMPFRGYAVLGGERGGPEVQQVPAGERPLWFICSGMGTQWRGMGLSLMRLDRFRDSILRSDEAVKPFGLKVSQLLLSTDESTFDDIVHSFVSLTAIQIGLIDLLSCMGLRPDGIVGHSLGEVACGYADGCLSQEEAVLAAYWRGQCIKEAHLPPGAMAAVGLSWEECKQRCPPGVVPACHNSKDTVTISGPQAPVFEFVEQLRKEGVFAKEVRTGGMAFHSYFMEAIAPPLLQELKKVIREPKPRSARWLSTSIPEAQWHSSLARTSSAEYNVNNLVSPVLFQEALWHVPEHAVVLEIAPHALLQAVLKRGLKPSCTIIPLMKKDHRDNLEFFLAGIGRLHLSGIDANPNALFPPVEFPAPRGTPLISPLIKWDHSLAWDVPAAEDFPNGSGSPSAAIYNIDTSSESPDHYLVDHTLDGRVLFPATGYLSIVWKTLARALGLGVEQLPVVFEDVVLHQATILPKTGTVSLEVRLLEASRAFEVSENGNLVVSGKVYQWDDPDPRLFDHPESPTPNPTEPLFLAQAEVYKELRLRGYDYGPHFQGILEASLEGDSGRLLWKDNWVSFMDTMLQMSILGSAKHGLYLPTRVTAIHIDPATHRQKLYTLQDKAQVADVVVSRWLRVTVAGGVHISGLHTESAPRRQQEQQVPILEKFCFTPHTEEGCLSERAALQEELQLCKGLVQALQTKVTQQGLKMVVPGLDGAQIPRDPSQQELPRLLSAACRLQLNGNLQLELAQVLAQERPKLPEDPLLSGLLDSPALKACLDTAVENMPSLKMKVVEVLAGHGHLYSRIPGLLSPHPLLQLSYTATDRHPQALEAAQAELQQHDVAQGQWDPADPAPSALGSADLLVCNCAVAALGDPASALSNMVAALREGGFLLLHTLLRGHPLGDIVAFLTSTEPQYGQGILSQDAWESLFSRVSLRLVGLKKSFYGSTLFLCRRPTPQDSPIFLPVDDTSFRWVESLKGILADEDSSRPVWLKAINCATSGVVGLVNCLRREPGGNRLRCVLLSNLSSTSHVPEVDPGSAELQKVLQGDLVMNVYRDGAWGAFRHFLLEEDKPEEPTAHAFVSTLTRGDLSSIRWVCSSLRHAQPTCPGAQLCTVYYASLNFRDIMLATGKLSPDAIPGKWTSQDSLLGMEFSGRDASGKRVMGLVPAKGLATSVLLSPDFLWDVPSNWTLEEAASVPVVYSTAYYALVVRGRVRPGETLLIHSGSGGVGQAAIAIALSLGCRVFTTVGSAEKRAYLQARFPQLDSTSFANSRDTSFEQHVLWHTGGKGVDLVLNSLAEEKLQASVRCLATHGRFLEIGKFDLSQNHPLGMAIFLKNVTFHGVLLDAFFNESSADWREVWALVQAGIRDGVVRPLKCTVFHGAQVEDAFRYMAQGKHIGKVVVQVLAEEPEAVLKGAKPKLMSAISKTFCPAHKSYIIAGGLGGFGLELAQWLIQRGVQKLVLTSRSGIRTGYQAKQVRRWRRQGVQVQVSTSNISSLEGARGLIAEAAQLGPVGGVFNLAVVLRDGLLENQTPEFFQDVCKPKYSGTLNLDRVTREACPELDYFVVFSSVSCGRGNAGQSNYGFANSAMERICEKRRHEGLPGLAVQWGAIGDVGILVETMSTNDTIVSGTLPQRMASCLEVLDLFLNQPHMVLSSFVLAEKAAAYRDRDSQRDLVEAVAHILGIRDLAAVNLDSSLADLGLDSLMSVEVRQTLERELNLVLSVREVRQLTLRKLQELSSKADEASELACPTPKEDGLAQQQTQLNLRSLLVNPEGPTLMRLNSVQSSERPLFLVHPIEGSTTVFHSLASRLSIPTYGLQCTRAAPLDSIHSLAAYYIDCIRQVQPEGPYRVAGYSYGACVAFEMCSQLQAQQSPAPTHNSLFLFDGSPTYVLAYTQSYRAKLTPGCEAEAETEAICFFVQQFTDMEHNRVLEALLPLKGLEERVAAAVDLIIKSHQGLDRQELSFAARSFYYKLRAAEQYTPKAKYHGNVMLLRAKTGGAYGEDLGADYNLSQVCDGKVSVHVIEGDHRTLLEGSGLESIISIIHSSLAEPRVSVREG
structure (smiles),measurement,setting,value
CC(c1ccc(O)cc1)(c1ccc(O)cc1)c1ccc(O)cc1,outcome,[1],inactive
same,outcome,[2],inactive
same,AC50,[3],91.1 µM (active)
same,AC50,[4],32.1 µM (active)
same,AC50,[5],50 µM (active)
same,AC50,[6],24.1 µM (active)
same,AC50,[7],50 µM (active)
same,AC50,[8],74.5 µM (active)
same,AC50,[9],15.8 µM (active)
CN(C)CCO,outcome,[1],inactive
same,outcome,[2],inactive
same,outcome,[3],inactive
same,outcome,[4],inactive
same,outcome,[10],inactive
same,outcome,[5],inactive
same,outcome,[6],inactive
same,outcome,[7],inactive
same,outcome,[8],inactive
same,outcome,[9],inactive
ClC(Cl)=C(c1ccc(Cl)cc1)c1ccc(Cl)cc1,outcome,[1],inactive
same,outcome,[2],inactive
same,outcome,[3],inactive
same,AC50,[4],50 µM (active)
same,outcome,[10],inactive
same,outcome,[5],inactive
same,outcome,[6],inactive
same,outcome,[7],inactive
same,outcome,[8],inactive
same,AC50,[9],36.8 µM (active)
CN(C)c1nc(=O)n(C2CCCCC2)c(=O)n1C,outcome,[1],inactive
same,outcome,[2],inactive
same,outcome,[3],inactive
same,outcome,[4],inactive
same,outcome,[10],inactive
same,outcome,[5],inactive
same,outcome,[6],inactive
same,outcome,[7],inactive
same,outcome,[8],inactive
same,AC50,[9],50 µM (active)
O=S(=O)(O)C(F)(F)C(F)(F)C(F)(F)C(F)(F)C(F)(F)C(F)(F)F,outcome,[1],inactive
same,outcome,[2],inactive
same,outcome,[3],inactive
same,outcome,[4],inactive
same,outcome,[10],inactive
same,outcome,[5],inactive
same,outcome,[6],inactive
same,AC50,[7],7.16 µM (active)
same,outcome,[8],inactive
same,AC50,[9],50 µM (active)
O=C(N[C@H]1CN2CCC1CC2)c1cc2ccoc2cn1,outcome,[1],inactive
same,outcome,[2],inactive
same,outcome,[3],inactive
same,outcome,[4],inactive
same,outcome,[10],inactive
same,outcome,[5],inactive
same,outcome,[6],inactive
same,outcome,[7],inactive
same,outcome,[8],inactive
same,AC50,[9],50 µM (active)
CCOC(=O)C(O)(c1ccc(Cl)cc1)c1ccc(Cl)cc1,outcome,[1],inactive
same,outcome,[2],inactive
same,outcome,[3],inactive
same,outcome,[4],inactive
same,outcome,[10],inactive
same,outcome,[5],inactive
same,outcome,[6],inactive
same,outcome,[7],inactive
same,outcome,[8],inactive
same,AC50,[9],47.1 µM (active)
CCCCCCCCOC(=O)c1ccccc1C(=O)OCCCCCCCC,outcome,[1],inactive
same,outcome,[2],inactive
same,outcome,[3],inactive
same,outcome,[4],inactive
same,outcome,[10],inactive
same,outcome,[5],inactive
same,outcome,[6],inactive
same,outcome,[7],inactive
same,outcome,[8],inactive
same,outcome,[9],inactive
Clc1ccc(Cl)cc1,outcome,[1],inactive
same,outcome,[2],inactive
same,outcome,[3],inactive
same,outcome,[4],inactive
same,outcome,[10],inactive
same,outcome,[5],inactive
same,outcome,[6],inactive
same,outcome,[7],inactive
same,outcome,[8],inactive
same,outcome,[9],inactive
CCC(C)c1cc([N+](=O)[O-])cc([N+](=O)[O-])c1O (centres undefined),outcome,[1],inactive
same,outcome,[2],inactive
same,AC50,[3],2.25 µM (active)
same,AC50,[4],1.16 µM (active)
same,AC50,[5],7.37 µM (active)
same,AC50,[6],11.1 µM (active)
same,AC50,[7],1.38 µM (active)
same,AC50,[8],2.51 µM (active)
same,AC50,[9],85.7 µM (active)
c1ccc(-c2ccccc2)cc1,outcome,[1],inactive
same,outcome,[2],inactive
same,outcome,[4],inactive
same,outcome,[10],inactive
same,outcome,[5],inactive
same,outcome,[6],inactive
same,outcome,[7],inactive
same,outcome,[8],inactive
same,outcome,[9],inactive
CC(C)(c1ccccc1)c1ccc(O)cc1,outcome,[1],inactive
same,outcome,[2],inactive
same,outcome,[3],inactive
same,outcome,[4],inactive
same,outcome,[5],inactive
same,outcome,[6],inactive
same,outcome,[7],inactive
same,outcome,[8],inactive
same,outcome,[9],inactive
N#Cc1ccc(N(CC(N)=O)CC(F)(F)F)cc1C(F)(F)F,outcome,[1],inactive
same,outcome,[2],inactive
same,outcome,[11],inactive
same,outcome,[12],inactive
same,outcome,[13],inactive
same,outcome,[14],inactive
same,outcome,[15],inactive
same,outcome,[3],inactive
same,outcome,[4],inactive
same,outcome,[10],inactive
same,outcome,[5],inactive
same,outcome,[6],inactive
same,outcome,[7],inactive
same,outcome,[8],inactive
same,AC50,[9],50 µM (active)
CCOP(=S)(OCC)SCSC(C)(C)C,outcome,[1],inactive
same,outcome,[2],inactive
same,AC50,[11],37 µM (active)
same,outcome,[15],inactive
same,outcome,[3],inactive
same,outcome,[4],inactive
same,outcome,[10],inactive
same,outcome,[5],inactive
same,outcome,[6],inactive
same,outcome,[7],inactive
same,outcome,[8],inactive
same,outcome,[9],inactive
CO/C=C(/C(=O)OC)c1ccccc1COc1cccc(C(F)(F)F)n1,outcome,[1],inactive
same,outcome,[2],inactive
same,AC50,[3],9.8 µM (active)
same,AC50,[4],9 µM (active)
same,AC50,[5],9.85 µM (active)
same,AC50,[6],50 µM (active)
same,AC50,[7],6.81 µM (active)
same,AC50,[8],20.9 µM (active)
same,AC50,[9],8.52 µM (active)
ClC1=C(Cl)[C@]2(Cl)[C@@H]3[C@@H](Cl)[C@H]4O[C@H]4[C@@H]3C1(Cl)C2(Cl)Cl,outcome,[1],inactive
same,outcome,[2],inactive
same,outcome,[3],inactive
same,outcome,[4],inactive
same,outcome,[5],inactive
same,outcome,[6],inactive
same,outcome,[7],inactive
same,outcome,[8],inactive
same,AC50,[9],50 µM (active)
COc1ccc(O)c(C(C)(C)C)c1,outcome,[1],inactive
same,outcome,[2],inactive
same,outcome,[3],inactive
same,outcome,[4],inactive
same,outcome,[10],inactive
same,outcome,[5],inactive
same,outcome,[7],inactive
same,outcome,[8],inactive
same,outcome,[9],inactive
Cc1cccc([N+](=O)[O-])c1,outcome,[1],inactive
same,outcome,[2],inactive
same,outcome,[4],inactive
same,outcome,[10],inactive
same,outcome,[5],inactive
same,outcome,[6],inactive
same,outcome,[7],inactive
same,outcome,[8],inactive
same,AC50,[9],50 µM (active)
